According to PubChem BioAssay AID1159580 (chemical genetic matrix, 2015):
Where “and” joins values, the source holds several entries; their conditions need not be identical. Equal entries are not always repeated. In all, about 5,500 compounds went through this assay and about 2,000 (36%) were called active. Roughly 18% stayed inconclusive and do not appear here. Cut-off read from the data, not from the text of the source: active = normalized growth mostly below about 0.91 (no sharp cut-off); inconclusive = no clear call, values can overlap the other calls; inactive = mostly above about 0.92. The list shows a part of the results.

Test: chemical genetic growth profiling, strain panel (AID 1159580);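 note: tested at 20 µM; growth read once vehicle control cultures reached saturation at 30 °C; 1 = growth at the plate median or of vehicle wells; lower values mean less growth of the strain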
Details: S. cerevisiae deletion strains, growth OD

Measured: normalized growth

CCN1CCN(C(=O)NC(C(=O)N[C@@H]2C(=O)N3[C@@H]2SC(C)(C)[C@@H]3C(=O)O)c2ccccc2)C(=O)C1=O (stereo partly specified)
inactive: locus YAL013W, strain DEP1, hits give low values 1.01 | locus YAL021C, strain ccr4, hits give low values 1 | locus YAL026C, strain drs2, hits give low values 0.999 | locus YAL030W, strain snc1, hits give low values 1.01 | locus YBL061C, strain skt5, hits give low values 0.999 | locus YBR009C, strain hhf1, hits give low values 1.02 | locus YBR021W, strain FUR4, hits give low values 1.01 | locus YBR023C, strain chs3, hits give low values 1.01 | locus YBR171W, strain sec66, hits give low values 1 | locus YBR229C, strain ROT2, hits give low values 1.01 | locus YBR231C, strain swc5, hits give low values 0.98 | locus YBR279W, strain paf1, hits give low values 1 | locus YCL011C, strain gbp2, hits give low values 1.02 | locus YCL016C, strain dcc1, hits give low values 1 | locus YCL029C, strain bik1, hits give low values 1.02 | locus YCL061C, strain MRC1, hits give low values 0.995 | locus YCL069W, strain vba3, hits give low values 0.99 | locus YCR088W, strain abp1, hits give low values 1 | locus YDL005C, strain med2, hits give low values 0.988 | locus YDL035C, strain GPR1, hits give low values 0.988 | locus YDL040C, strain nat1, hits give low values 0.989 | locus YDL074C, strain BRE1, hits give low values 0.993 | locus YDL101C, strain DUN1, hits give low values 1.02 | locus YDL134C, strain PPH21, hits give low values 1.01 | locus YDL185W, strain tfp1, hits give low values 1.02 | locus YDL192W, strain arf1, hits give low values 1.01 | locus YDR001C, strain nth1, hits give low values 0.991 | locus YDR069C, strain doa4, hits give low values 0.997 | locus YDR101C, strain arx1, hits give low values 1.01 | locus YDR137W, strain rgp1, hits give low values 0.975 | locus YDR150W, strain NUM1, hits give low values 1.02 | locus YDR159W, strain sac3, hits give low values 1 | locus YDR162C, strain NBP2, hits give low values 0.997 | locus YDR195W, strain ref2 0.959 | locus YDR297W, strain sur2, hits give low values 0.996 | locus YDR318W, strain mcm21, hits give low values 1.02 | locus YDR334W, strain swr1, hits give low values 1 | locus YDR335W, strain msn5, hits give low values 0.999 | locus YDR388W, hits give low values 1.01 | locus YDR392W, strain spt3, hits give low values 1.03 | locus YDR502C, strain sam2, hits give low values 1.01 | locus YEL003W, strain gim4, hits give low values 1.01 | locus YEL037C, strain rad23, hits give low values 0.997 | locus YEL061C, strain CIN8 (second series), hits give low values 1 | locus YEL061C, strain CIN8, hits give low values 1.01 | locus YER015W, strain faa2, hits give low values 0.992 | locus YER016W, strain bim1, hits give low values 1 | locus YER110C, hits give low values 1.02 | locus YER111C, strain swi4, hits give low values 1 | locus YER155C, strain BEM2 (second series), hits give low values 0.993 | locus YER155C, strain BEM2, hits give low values 0.991 | locus YER167W, strain BCK2, hits give low values 1.01 | locus YFR010W, strain ubp6, hits give low values 0.984 | locus YGL078C, strain dbp3, hits give low values 1.01 | locus YGL086W, strain mad1, hits give low values 1.02 | locus YGL167C, strain pmr1, hits give low values 1 | locus YGL173C, strain kem1, hits give low values 0.991 | locus YGL227W, strain vid30, hits give low values 0.989 | locus YGL240W, strain doc1, hits give low values 0.975 | locus YGL248W, strain PDE1, hits give low values 1.01 | locus YGL253W, strain hxk2, hits give low values 0.999 | locus YGR078C, strain PAC10, hits give low values 1.02 | locus YGR135W, strain pre9, hits give low values 1 | locus YGR229C, strain SMI1, hits give low values 1 | locus YGR252W, strain gcn5, hits give low values 1.01 | locus YHR013C, strain ard1, hits give low values 0.975 | locus YHR027C, strain rpn1, hits give low values 0.996 | locus YHR030C, strain SLT2, hits give low values 1.01 and 1 | locus YHR079C, strain IRE1 (second series), hits give low values 1.02 | locus YHR079C, strain IRE1, hits give low values 1.01 | locus YHR094C, strain hxt1, hits give low values 1.01 | locus YHR129C, strain ARP1, hits give low values 1 | locus YHR142W, strain chs7, hits give low values 0.998 | locus YHR200W, strain rpn10, hits give low values 1.01 | locus YIL066C, strain RNR3, hits give low values 1.01 | locus YIL073C, strain SPO22, hits give low values 1.05 | locus YIL125W, strain kgd1, hits give low values 1.01 | locus YIR030C, strain dcg1, hits give low values 1.01 | locus YJL092W, strain hpr5, hits give low values 1 | locus YJL095W, strain BCK1 (second series), hits give low values 1 | locus YJL095W, strain BCK1, hits give low values 1 and 0.999 | locus YJL115W, strain asf1, hits give low values 0.996 | locus YJL129C, strain trk1, hits give low values 0.993 | locus YJL134W, strain LCB3, hits give low values 1.01 | locus YJL154C, strain vps35, hits give low values 1 | locus YJL164C, strain tpk1, hits give low values 0.99 | locus YJL166W, strain qcr8, hits give low values 0.992 | locus YJL168C, strain set2, hits give low values 1.01 | locus YJL187C, strain SWE1 (second series), hits give low values 1.03 | locus YJR043C, strain POL32, hits give low values 0.994 | locus YJR066W, strain TOR1, hits give low values 0.953
